# In PubChem BioAssay:
# Inconclusive results are not listed. Calls of active or inactive are those of the source.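 The calls were made as follows, unless noted: active = inhibition above 54%, about 3 SD of non-fluorescent compounds; inactive = the rest.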
# What was measured:
# [1] = rapamycin-like changes in RPL19A-GFP expression – cell-based, S. cerevisiae, multiplex flow cytometry, primary screen (AID 1862; in the data active = percent of DMSO control GFP below about 86%;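 also: lower values mimic rapamycin by blocking the RPL19A rise seen in DMSO cells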); conditions: S. cerevisiae RPL19A-GFP strain, flow cytometry fluorescence, 3 h; at 10 µM; stronger effect = lower value
# [2] = TOR pathway GLN3 branch reporter MEP2-GFP changes – S. cerevisiae, multiplex flow cytometry, primary screen (AID 1867;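 active = GFP response, as percent of the DMSO control, above the screen-wide mean plus 3 SD, about 139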;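 also: median GFP channel fluorescence of barcode-gated MEP2-GFP cells measured by flow cytometry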); conditions: S. cerevisiae MEP2-GFP strain, 3 h, at 10 µM, stronger effect = higher value, 100% means same as DMSO wells
# [3] = TOR pathway RTG branch CIT2 reporter changes – S. cerevisiae, GFP fusion, multiplex flow cytometry, primary screen (AID 1870;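 active = percent response above a set limit, the screen-wide mean plus 3 SD, cut at about 130% in these data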;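 also: barcoded CIT2-GFP strain pooled with four other GFP strains with rapamycin as positive control; median GFP fluorescence per well over plate mean of DMSO wells so 100% = DMSO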); conditions: S. cerevisiae CIT2-GFP expression, 3 h, at 10 µM, stronger effect = higher value
# [4] = TOR pathway LAP4-GFP level changes – S. cerevisiae, multiplex flow cytometry, primary screen (AID 1873;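 active = GFP signal, as percent of the solvent control, above the screen mean plus 3 SD, about 149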); conditions: S. cerevisiae LAP4-GFP expression, 3 h, at 10 µM, stronger effect = higher value
# [5] = reduced mouse 2C T cell binding to pMHC/ICAM-1 vesicles – MLPCN validation set, flow cytometry, LFA-1/ICAM-1 modulator project, pilot screen (AID 2523;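 active = response below a set limit, under 55% cells CD8-positive and vesicle-bound, and CD8 cells' 90th-percentile brightness under 279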;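 as to vesicle binding response: mean PE anti-B7-1 fluorescence of CD8+ cells relative to row control; 100% = QL9-loaded vesicles with DMSO vehicle in the same plate row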); conditions: 2C mouse CD8+ T cells, at 7 µM, stronger effect = lower value; double positive events: measured here: CD8+/vesicle+ event percentage
# [6] = target: Integrin beta-1 (Homo sapiens) + Integrin alpha-4 (Homo sapiens) (UniProt P13612+P05556); assay: alpha4beta1 integrin LIBS antibody binding reduction – U937 cells, HUTS-21 mAb, flow cytometry, validation set, VLA-4 allosteric modulator project, pilot screen (AID 2674;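 active = inhibition above 50%, about 3 SD of the validation set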;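 also: antibody binding induced by the VLA-4 ligand LDV present at three times its Kd; 0% = LDV ligand with antibody and no compound and 100% = antibody without LDV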); conditions: HUTS-21 LIBS mAb binding, at 6.7 µM, stronger effect = higher value, binding induced by LDV ligand
# [7] = calorie-restriction mimetic ROS inhibitors, yeast – validation compound set, pilot screen (AID 2706;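 active = superoxide response below 65% of plate, a cut near 3 SD across the whole screen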;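 also: yeast exposed to compound for one week at 30 degrees C before staining; 100% = mean of all compound wells on the same plate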); conditions: S. cerevisiae aging, superoxide DHE fluorescence; at 10 µM, stronger effect = lower value
# [8] = target: Beta-adrenergic receptor kinase 1 (Homo sapiens) (UniProt P25098); assay: GRK2 binders displacing RNA aptamer, biochemical, validation, human GRK2, bead flow cytometry (AID 488806;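 active = aptamer binding inhibition above 30%, about 3 SD of noise from non-fluorescent compounds; inactive = inhibition at or below 30%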); conditions: bead-bound GRK2, FAM-aptamer displacement, at 10 µM, stronger effect = higher value
# [9] = target: Beta-2 adrenergic receptor (Homo sapiens) (UniProt P07550); assay: agonist-induced loss of surface beta2AR – cell-based, FAP fluorogen, flow cytometry, validation set, pilot screen (AID 504459;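 active = percent response above 42, roughly 3 SD of non-fluorescent test compounds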;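 also: agonist-driven loss of surface beta2AR via internalization measured by FAP dye flow cytometry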); conditions: Am2.2-beta2AR cells, at 10 µM, stronger effect = higher value
# [10] = target: AP-2 complex subunit beta (Homo sapiens) (UniProt P63010); assay: beta-arrestin/AP2 interaction blockers – biochemical, validation set, GST-AP2 beads, flow cytometry, pilot screen (AID 504541); conditions: FITC arrestin peptide, at 10 µM, stronger effect = higher value, AP2 beta2 appendage fragment, R879A mutant;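 also: AP2 carries R879A mutation and is captured from E. coli lysate; bead-bound FITC arrestin peptide fluorescence measuring arrestin peptide binding to AP2; 0% = DMSO wells and 100% = excess unlabeled arrestin peptide control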
# [11] = cytosolic pH regulators acting via V-ATPase – S. cerevisiae, pHLuorin, HTS validation (AID 504600; in the data active = response above about 15%;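 also: plate controls were DMSO for no effect and reference compound for full effect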); conditions: V-ATPase proton transport, at 10 µM, stronger effect = higher value
# [12] = system: anti-desmoglein-3 scFv antibody binding to human DSG3; assay: blockers of pathogenic pemphigus antibody–desmoglein-3 binding – biochemical, validation compound set, bead-based, flow cytometry, pilot screen (AID 588368;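 active = binding below the plate cutoff, the plate median minus 3 SD, with a reading above zero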;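 also: signal is the median channel fluorescence of bead-bound GFP antibody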); conditions: Protein G beads, DSG3-Fc, scFv-GFP binding, at 10 µM, stronger effect = lower value
# [13] = Nile Red efflux blockade in pump-expressing yeast – validation compound set, multiplex, phenotypic, pilot screen (AID 588506;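 active = efflux inhibition above 0.42, the validation set average plus 4 SD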;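 also: Nile Red retained in cells so higher fluorescence means more efflux inhibition; 0 = negative control wells and 1 = enniatin B 25 µM full block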); conditions: S. cerevisiae pump-expressing triplex, Nile Red efflux flow cytometry; at 10 µM; stronger effect = higher value; the pumps come from Candida albicans
# [14] = target: ATP-binding cassette sub-family B member 6 (Homo sapiens) (UniProt Q9NP58); assay: blockers of ABCB6-driven porphyrin uptake – K562-ABCB6 cells, flow cytometry, validation set, pilot screen (AID 588550;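 active = inhibition above the screen-wide mean plus 3 SD, about 51%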;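 also: 0% = DMSO wells and 100% = benzethonium chloride 70 µM positive control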); conditions: K562-ABCB6 porphyrin accumulation, 1 h, at 10 µM, stronger effect = higher value
# [15] = AML differentiation inducers, ER-HoxA9 marrow cells – cell-based, GFP/MAC1 double positive, flow cytometry, validation set, primary screen (AID 588685;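 active = differentiation response of at least 50%, scaled between solvent and reference control, from cells with both markers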;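 also: compound exposure lasts four days before antibody staining and flow analysis; 0% = DMSO wells and 100% = 5 µM fulvestrant positive control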); conditions: stronger effect = higher value, normalized: vehicle 0, fulvestrant 100
# [16] = hit retest on RPL19A-GFP reporter strain – cell-based, S. cerevisiae, flow cytometry, cherry picks, mother/daughter gates, confirmation (AID 2270;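 active = GFP response below 50% of the DMSO control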); conditions: 3 h, at 10 µM, stronger effect = lower value, 100 = same GFP as DMSO wells
# [17] = yeast TOR pathway reporter LAP4-GFP change – cell-based, cherry picks, flow cytometry, mother/daughter gates, confirmation (AID 2271;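 active = GFP response above 150% of the DMSO control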;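 also: ratio of sample to DMSO plate mean so 100% equals DMSO level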); conditions: S. cerevisiae LAP4-GFP strain, 3 h, at 10 µM, stronger effect = higher value, 100 means same as DMSO control
# [18] = TOR pathway reporter MEP2-GFP, retest of hits – S. cerevisiae, flow cytometry GFP, cherry picks, confirmation (AID 2272;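 active = GFP response above 150% of the DMSO control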;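 also: ratio of well signal to plate DMSO mean so 100% equals DMSO level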); conditions: S. cerevisiae MEP2-GFP strain, 3 h, at 10 µM, stronger effect = higher value
# [19] = TOR pathway CIT2 reporter hit retest – S. cerevisiae, GFP fusion, cherry picks, mother/daughter gates, confirmation (AID 2274;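 active = GFP response above 150% of the DMSO level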); conditions: S. cerevisiae CIT2-GFP strain, flow cytometry, 3 h, at 10 µM, stronger effect = higher value
# [20] = yeast AGP1-GFP level changes, GLN3 branch – cell-based, multiplex flow cytometry, S. cerevisiae, primary screen (AID 1887;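 active = GFP signal above the screen-wide mean plus 3 SD, that is over about 124.5% of the solvent control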;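 also: AGP1-GFP fusion strain of S. cerevisiae within a five-strain barcoded multiplex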); conditions: 3 h, at 10 µM, stronger effect = higher value
# [21] = measured here: daughter cell gate
# [22] = measured here: mother cell gate
# AP-2 complex subunit beta (Homo sapiens), sequence (P63010 whole entry, looked up, the tested form may be a part, one chain of several): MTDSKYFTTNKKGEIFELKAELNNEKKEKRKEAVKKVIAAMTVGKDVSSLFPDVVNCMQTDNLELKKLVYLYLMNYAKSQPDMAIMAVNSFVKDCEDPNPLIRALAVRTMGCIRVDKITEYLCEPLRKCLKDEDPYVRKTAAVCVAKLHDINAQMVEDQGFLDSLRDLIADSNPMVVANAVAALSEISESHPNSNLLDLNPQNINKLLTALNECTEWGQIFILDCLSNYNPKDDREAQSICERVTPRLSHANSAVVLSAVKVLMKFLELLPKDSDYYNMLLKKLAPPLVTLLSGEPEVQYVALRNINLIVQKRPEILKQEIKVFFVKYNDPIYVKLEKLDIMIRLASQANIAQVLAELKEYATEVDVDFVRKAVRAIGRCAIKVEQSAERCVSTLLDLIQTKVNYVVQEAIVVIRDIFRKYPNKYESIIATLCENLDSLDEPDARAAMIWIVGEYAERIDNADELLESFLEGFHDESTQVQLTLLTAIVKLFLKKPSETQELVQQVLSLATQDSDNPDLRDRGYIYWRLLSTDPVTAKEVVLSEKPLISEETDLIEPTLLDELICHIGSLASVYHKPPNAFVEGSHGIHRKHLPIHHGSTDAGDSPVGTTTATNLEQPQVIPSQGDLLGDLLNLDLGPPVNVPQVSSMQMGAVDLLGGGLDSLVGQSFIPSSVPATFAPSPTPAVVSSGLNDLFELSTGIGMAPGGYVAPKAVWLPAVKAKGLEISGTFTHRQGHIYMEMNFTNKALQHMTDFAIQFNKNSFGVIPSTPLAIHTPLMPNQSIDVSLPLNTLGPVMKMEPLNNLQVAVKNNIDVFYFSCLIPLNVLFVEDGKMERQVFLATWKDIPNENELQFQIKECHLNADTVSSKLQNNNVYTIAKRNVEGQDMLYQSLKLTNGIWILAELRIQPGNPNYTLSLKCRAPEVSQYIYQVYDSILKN
# ATP-binding cassette sub-family B member 6 (Homo sapiens), sequence (Q9NP58 whole entry, looked up): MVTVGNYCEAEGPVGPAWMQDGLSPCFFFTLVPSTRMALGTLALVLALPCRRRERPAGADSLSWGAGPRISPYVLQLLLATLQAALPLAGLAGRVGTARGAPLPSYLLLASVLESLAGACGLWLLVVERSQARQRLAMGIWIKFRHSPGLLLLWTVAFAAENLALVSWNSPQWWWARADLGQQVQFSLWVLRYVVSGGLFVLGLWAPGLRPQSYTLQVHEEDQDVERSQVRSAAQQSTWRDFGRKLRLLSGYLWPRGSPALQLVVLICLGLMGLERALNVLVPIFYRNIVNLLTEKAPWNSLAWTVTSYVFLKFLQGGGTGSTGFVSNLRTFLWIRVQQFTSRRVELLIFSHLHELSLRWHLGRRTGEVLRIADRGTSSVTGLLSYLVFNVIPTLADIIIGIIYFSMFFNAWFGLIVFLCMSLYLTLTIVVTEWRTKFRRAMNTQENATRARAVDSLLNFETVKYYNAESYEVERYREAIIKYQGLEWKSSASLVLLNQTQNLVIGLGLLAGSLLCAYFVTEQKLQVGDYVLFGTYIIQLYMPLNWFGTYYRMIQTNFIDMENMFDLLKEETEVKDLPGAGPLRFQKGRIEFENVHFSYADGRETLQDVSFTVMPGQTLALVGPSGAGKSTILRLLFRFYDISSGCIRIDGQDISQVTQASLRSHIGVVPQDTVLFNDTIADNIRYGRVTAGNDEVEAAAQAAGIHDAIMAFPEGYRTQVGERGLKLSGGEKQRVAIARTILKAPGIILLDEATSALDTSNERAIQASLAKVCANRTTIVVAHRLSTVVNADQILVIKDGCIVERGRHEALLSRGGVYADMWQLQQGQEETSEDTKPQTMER
# Beta-adrenergic receptor kinase 1 (Homo sapiens), sequence (P25098 whole entry, looked up): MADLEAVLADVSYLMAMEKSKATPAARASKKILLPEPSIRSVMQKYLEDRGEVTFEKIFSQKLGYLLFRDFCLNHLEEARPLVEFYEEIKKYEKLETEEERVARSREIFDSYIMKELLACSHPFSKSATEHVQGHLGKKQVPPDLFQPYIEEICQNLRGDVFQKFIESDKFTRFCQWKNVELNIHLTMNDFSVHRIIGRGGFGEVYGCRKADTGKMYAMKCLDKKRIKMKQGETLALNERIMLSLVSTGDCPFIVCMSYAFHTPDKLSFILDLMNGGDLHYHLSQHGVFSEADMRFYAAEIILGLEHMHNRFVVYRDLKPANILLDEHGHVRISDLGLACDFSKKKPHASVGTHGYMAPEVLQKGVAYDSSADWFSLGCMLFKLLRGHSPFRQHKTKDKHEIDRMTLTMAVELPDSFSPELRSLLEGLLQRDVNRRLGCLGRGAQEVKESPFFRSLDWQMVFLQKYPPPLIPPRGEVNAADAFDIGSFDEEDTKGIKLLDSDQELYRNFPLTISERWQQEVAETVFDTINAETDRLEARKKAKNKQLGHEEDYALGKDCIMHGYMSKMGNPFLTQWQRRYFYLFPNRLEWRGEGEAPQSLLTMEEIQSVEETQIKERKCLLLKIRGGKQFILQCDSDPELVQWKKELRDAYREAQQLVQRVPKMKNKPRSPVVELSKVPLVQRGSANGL
# Integrin beta-1 (Homo sapiens) + Integrin alpha-4 (Homo sapiens), sequence (P05556 whole entry, looked up): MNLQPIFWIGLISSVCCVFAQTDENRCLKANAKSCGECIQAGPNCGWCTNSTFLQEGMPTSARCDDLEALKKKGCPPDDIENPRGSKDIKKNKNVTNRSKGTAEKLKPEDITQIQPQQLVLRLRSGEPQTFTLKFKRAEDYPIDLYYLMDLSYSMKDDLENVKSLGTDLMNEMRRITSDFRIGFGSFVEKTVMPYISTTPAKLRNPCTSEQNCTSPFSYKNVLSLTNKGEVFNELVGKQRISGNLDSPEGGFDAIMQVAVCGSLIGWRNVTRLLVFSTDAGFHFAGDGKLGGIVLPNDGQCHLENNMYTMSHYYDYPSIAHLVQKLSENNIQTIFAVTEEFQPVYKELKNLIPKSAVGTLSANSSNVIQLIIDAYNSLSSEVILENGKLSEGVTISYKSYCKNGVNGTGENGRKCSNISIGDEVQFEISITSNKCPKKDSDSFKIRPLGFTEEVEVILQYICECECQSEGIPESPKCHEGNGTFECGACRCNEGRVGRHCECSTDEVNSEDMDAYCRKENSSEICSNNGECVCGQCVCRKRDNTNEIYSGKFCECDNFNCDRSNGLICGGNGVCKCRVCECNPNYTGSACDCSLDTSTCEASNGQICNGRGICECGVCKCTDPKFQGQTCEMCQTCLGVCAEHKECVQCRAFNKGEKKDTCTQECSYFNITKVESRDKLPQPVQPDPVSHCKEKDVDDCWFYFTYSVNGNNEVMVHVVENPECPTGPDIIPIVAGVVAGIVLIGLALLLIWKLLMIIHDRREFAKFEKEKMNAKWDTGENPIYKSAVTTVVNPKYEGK
# Integrin beta-1 (Homo sapiens) + Integrin alpha-4 (Homo sapiens), sequence (P13612 whole entry, looked up): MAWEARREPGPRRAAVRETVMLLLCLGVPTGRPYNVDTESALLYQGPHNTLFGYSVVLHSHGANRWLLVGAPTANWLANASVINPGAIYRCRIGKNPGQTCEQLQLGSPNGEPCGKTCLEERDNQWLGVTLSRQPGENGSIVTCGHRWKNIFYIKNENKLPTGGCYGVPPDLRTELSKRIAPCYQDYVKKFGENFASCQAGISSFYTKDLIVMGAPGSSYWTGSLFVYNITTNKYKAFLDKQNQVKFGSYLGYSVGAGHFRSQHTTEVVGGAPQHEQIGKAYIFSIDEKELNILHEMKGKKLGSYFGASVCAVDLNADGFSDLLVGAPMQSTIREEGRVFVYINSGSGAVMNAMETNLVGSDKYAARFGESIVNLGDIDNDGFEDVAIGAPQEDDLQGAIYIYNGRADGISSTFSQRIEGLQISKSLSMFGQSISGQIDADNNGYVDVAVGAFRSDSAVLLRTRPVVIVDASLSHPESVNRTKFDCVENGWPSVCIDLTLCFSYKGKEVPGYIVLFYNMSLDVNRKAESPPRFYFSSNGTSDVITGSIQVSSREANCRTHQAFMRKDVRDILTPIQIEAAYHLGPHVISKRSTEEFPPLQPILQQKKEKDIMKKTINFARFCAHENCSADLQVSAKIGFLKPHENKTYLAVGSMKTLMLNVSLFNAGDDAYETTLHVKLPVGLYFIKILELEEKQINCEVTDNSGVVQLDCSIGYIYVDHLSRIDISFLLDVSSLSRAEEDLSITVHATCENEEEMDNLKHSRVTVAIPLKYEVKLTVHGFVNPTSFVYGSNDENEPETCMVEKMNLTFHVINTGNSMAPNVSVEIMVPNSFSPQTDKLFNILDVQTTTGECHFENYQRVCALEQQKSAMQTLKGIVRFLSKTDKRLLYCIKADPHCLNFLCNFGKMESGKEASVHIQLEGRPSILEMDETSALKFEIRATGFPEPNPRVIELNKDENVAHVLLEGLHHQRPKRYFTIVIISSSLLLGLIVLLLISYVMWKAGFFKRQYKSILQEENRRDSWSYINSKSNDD
# Beta-2 adrenergic receptor (Homo sapiens), sequence (P07550 whole entry, looked up, the tested form may be a part): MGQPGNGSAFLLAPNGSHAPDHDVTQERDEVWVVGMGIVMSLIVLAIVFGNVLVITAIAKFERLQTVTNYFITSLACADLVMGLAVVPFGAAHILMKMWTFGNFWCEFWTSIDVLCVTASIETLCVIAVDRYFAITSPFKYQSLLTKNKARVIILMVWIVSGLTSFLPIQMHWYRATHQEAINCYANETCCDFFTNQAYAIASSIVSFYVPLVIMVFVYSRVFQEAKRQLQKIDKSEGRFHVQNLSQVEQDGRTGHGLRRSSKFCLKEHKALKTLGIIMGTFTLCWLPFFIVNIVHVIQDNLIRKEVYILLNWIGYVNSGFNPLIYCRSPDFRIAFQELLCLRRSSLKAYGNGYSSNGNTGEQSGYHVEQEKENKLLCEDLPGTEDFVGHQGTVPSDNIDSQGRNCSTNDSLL
structure (smiles),measurement,setting,value
CC(=O)N1N=C(c2cccs2)CC1c1ccc(C)o1 (stereo not given),percent of DMSO control GFP,[1],92.8% (inactive)
same,GFP response vs DMSO,[2],131% (inactive)
same,percent response of DMSO control,[3],91.3% (inactive)
same,GFP response vs DMSO,[4],78.7% (inactive)
same,double positive events,[5],55.8%
same,vesicle binding response,[5],145% (inactive)
same,inhibition,[6],11.3% (inactive)
same,superoxide response (% of plate),[7],117% (inactive)
same,aptamer binding inhibition,[8],0% (inactive)
same,response,[9],-10.5% (inactive)
same,inhibition,[10],-6.28% (inactive)
same,response,[11],-0.52% (inactive)
same,binding (% of control),[12],96.7% (inactive)
same,efflux inhibition (fraction of control),[13],0.45 (active)
same,inhibition,[14],9% (inactive)
same,differentiation response,[15],-4.91% (inactive)
C[C@]12CCC(=O)C=C1CC[C@@H]1[C@@H]2C(=O)C[C@@]2(C)[C@H]1CC[C@]2(O)C(=O)CO,percent of DMSO control GFP,[1],89.8% (inactive)
same,GFP response vs DMSO,[2],125% (inactive)
same,percent response of DMSO control,[3],108% (inactive)
same,GFP response vs DMSO,[4],88% (inactive)
same,GFP response vs DMSO,[16],97% (inactive)
same,GFP response vs DMSO,[16]; [21],97.3%
same,GFP response vs DMSO,[16]; [22],98.1%
same,GFP response relative to DMSO,[17],96.5% (inactive)
same,GFP response relative to DMSO,[17]; measured here: daughter cell gate response,99.3%
same,GFP response relative to DMSO,[17]; measured here: mother cell gate response,94.6%
same,GFP response vs DMSO,[18],102% (inactive)
same,"GFP response, % of DMSO",[19],99.3% (inactive)
same,"GFP response, % of DMSO",[19]; [21],100%
same,"GFP response, % of DMSO",[19]; [22],99.1%
same,double positive events,[5],61.9%
same,vesicle binding response,[5],136% (inactive)
same,inhibition,[6],14.2% (inactive)
same,superoxide response (% of plate),[7],94.9% (inactive)
same,aptamer binding inhibition,[8],4% (inactive)
same,response,[9],-5.55% (inactive)
same,inhibition,[10],-9.52% (inactive)
same,response,[11],1.03% (inactive)
same,binding (% of control),[12],101% (inactive)
same,efflux inhibition (fraction of control),[13],0.3 (inactive)
same,inhibition,[14],14% (inactive)
same,differentiation response,[15],14.7% (inactive)
CCCNC(=O)NS(=O)(=O)c1ccc(Cl)cc1,percent of DMSO control GFP,[1],98.2% (inactive)
same,GFP response vs DMSO,[2],104% (inactive)
same,percent response of DMSO control,[3],97.1% (inactive)
same,GFP response vs DMSO,[4],101% (inactive)
same,"GFP response, % of DMSO",[20],103% (inactive)
same,double positive events,[5],48%
same,inhibition,[6],1.12% (inactive)
same,superoxide response (% of plate),[7],99.1% (inactive)
same,aptamer binding inhibition,[8],2% (inactive)
same,response,[9],-4.85% (inactive)
same,inhibition,[10],11.1% (inactive)
same,response,[11],-3.28% (inactive)
same,binding (% of control),[12],102% (inactive)
same,efflux inhibition (fraction of control),[13],-0.02 (inactive)
same,inhibition,[14],2% (inactive)
same,differentiation response,[15],8.02% (inactive)
COc1cc2c(cc1OC)C(Cc1ccc(O)cc1)N(C)CC2 (stereo not given),percent of DMSO control GFP,[1],99% (inactive)
same,GFP response vs DMSO,[2],127% (inactive)
same,percent response of DMSO control,[3],108% (inactive)
same,GFP response vs DMSO,[4],80.9% (inactive)
same,double positive events,[5],56%
same,vesicle binding response,[5],289% (inactive)
same,inhibition,[6],8.4% (inactive)
same,superoxide response (% of plate),[7],104% (inactive)
same,aptamer binding inhibition,[8],4% (inactive)
same,response,[9],-6.53% (inactive)
same,inhibition,[10],2.93% (inactive)
same,response,[11],0.76% (inactive)
same,binding (% of control),[12],108% (inactive)
same,efflux inhibition (fraction of control),[13],0.27 (inactive)
same,inhibition,[14],8% (inactive)
same,differentiation response,[15],2.46% (inactive)
Cc1ccccc1OCC(O)CN1CCN(C)CC1 (stereo not given),percent of DMSO control GFP,[1],97.9% (inactive)
same,GFP response vs DMSO,[2],115% (inactive)
same,percent response of DMSO control,[3],112% (inactive)
same,GFP response vs DMSO,[4],75.9% (inactive)
same,double positive events,[5],62.9%
same,vesicle binding response,[5],193% (inactive)
same,inhibition,[6],4.52% (inactive)
same,superoxide response (% of plate),[7],107% (inactive)
same,aptamer binding inhibition,[8],3% (inactive)
same,response,[9],-6.23% (inactive)
same,inhibition,[10],5.62% (inactive)
same,response,[11],-0.77% (inactive)
same,binding (% of control),[12],103% (inactive)
same,efflux inhibition (fraction of control),[13],0.27 (inactive)
same,inhibition,[14],7% (inactive)
same,differentiation response,[15],-2.46% (inactive)
